According to PubChem BioAssay (NCATS):
Results filed as inconclusive are left out. The source made the active and inactive calls. Unless noted, the call rests on the fitted dose curve; in most records, active means well fitted inhibition curve with a large enough effect; inconclusive means small, poorly fitted or top-dose-only effect; inactive means flat fitted curve, though single readings scatter.

What was measured:
[1] = qHTS drug screen for cell cycle checkpoint inhibitors in PARPi-resistant BRCA-mutant ovarian cancer cell lines. (AID 1963452; calls by dose curve); conditions: PEO1/OlaR viability, CellTiter-Glo luminescence, 96 h, stronger effect = lower value
Summary of the method: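 PEO1, PEO4 and PEO1/OlaR ovarian cancer cells, 600 per well, exposed 96 h at 37C to a dilution series. Viability read by CellTiter-Glo luminescence, normalized to DMSO and empty wells; activity summarized as Z-AUC.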

[2] = qHTS profiling for inhibitors of Plasmodium falciparum proliferation (AID 504749);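 further: 0% = DMSO vehicle and full inhibition = artemisinin control; nearly all actives have a fitted effect of over 60% in size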; conditions: P. falciparum in erythrocytes, SYBR Green DNA, 72 h, at 28.7 µM (top of the series)
Summary of the method: (§1)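 Readout was DNA-dye fluorescence from lysed cultures, ex 485/em 535 nm. Parasitized red cells had grown 72 h with compound; data scaled between 0.29 uM artemisinin and DMSO wells and corrected using vehicle-only plates.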

[3] = test system: 3D7; experiment: as above; conditions: P. falciparum in erythrocytes, SYBR Green DNA, 72 h; series mostly up to 28.7 µM
Summary of the method: as §1

[4] = test system: 7G8; experiment: as above; conditions: P. falciparum in erythrocytes, SYBR Green DNA, 72 h; series mostly up to 28.7 µM
Summary of the method: as §1

[5] = test system: AA1029; experiment: as above; conditions: P. falciparum in erythrocytes, SYBR Green DNA, 72 h; series mostly up to 28.7 µM
Summary of the method: as §1

[6] = test system: AS120; experiment: as above; conditions: P. falciparum in erythrocytes, SYBR Green DNA, 72 h; series mostly up to 28.7 µM
Summary of the method: as §1

[7] = test system: ATS189; experiment: as above; conditions: P. falciparum in erythrocytes, SYBR Green DNA, 72 h; series mostly up to 28.7 µM
Summary of the method: as §1

[8] = test system: ATS95; experiment: as above; conditions: P. falciparum in erythrocytes, SYBR Green DNA, 72 h; series mostly up to 28.7 µM
Summary of the method: as §1

[9] = test system: C2A; experiment: as above; conditions: P. falciparum in erythrocytes, SYBR Green DNA, 72 h; series mostly up to 28.7 µM
Summary of the method: as §1

[10] = test system: CP185; experiment: as above; conditions: P. falciparum in erythrocytes, SYBR Green DNA, 72 h; series mostly up to 28.7 µM
Summary of the method: as §1

[11] = test system: CP191; experiment: as above; conditions: P. falciparum in erythrocytes, SYBR Green DNA, 72 h; series mostly up to 28.7 µM
Summary of the method: as §1

[12] = test system: CP192; experiment: as above; conditions: P. falciparum in erythrocytes, SYBR Green DNA, 72 h; series mostly up to 28.7 µM
Summary of the method: as §1

[13] = test system: CP194; experiment: as above; conditions: P. falciparum in erythrocytes, SYBR Green DNA, 72 h; series mostly up to 28.7 µM
Summary of the method: as §1

[14] = test system: CP201; experiment: as above; conditions: P. falciparum in erythrocytes, SYBR Green DNA, 72 h; series mostly up to 28.7 µM
Summary of the method: as §1

[15] = test system: CP203; experiment: as above; conditions: P. falciparum in erythrocytes, SYBR Green DNA, 72 h; series mostly up to 28.7 µM
Summary of the method: as §1

[16] = test system: CP211; experiment: as above; conditions: P. falciparum in erythrocytes, SYBR Green DNA, 72 h; series mostly up to 28.7 µM
Summary of the method: as §1

[17] = measured here: PEO1 parental Z-AUC

## O=S(=O)(c1cccc2c(I)cccc12)N1CCCNCC1
[1]
  Z-AUC: -0.863 (inactive)
[1]; [17]
  Z-AUC: -0.557
[1]; measured here: PEO4 Z-AUC
  Z-AUC: -0.682

## CCN1/C(=C/C(C)=O)Sc2ccc(OC)cc21
[1]
  Z-AUC: 0.945 (inactive)
[1]; [17]
  Z-AUC: 0.672
[1]; measured here: PEO4 Z-AUC
  Z-AUC: 0.802

## CCOC(=O)N1CCN(/[N+]([O-])=N/Oc2ccc([N+](=O)[O-])cc2[N+](=O)[O-])CC1
[1]
  Z-AUC: 1.46 (inactive)
[1]; [17]
  Z-AUC: 1.72
[1]; measured here: PEO4 Z-AUC
  Z-AUC: 1.39

## COc1cc(SC)ccc1C(=O)N1CCC(Cc2ccccc2)CC1
[1]
  Z-AUC: 0.323 (inactive)
[1]; [17]
  Z-AUC: 1.42
[1]; measured here: PEO4 Z-AUC
  Z-AUC: 1.59

## CN[C@H](CC(C)C)C(=O)N[C@H]1C(=O)N[C@@H](CC(N)=O)C(=O)N[C@H]2C(=O)N[C@H]3C(=O)N[C@H](C(=O)N[C@H](C(=O)O)c4cc(O)cc(O)c4-c4cc3ccc4O)[C@H](O)c3ccc(c(Cl)c3)Oc3cc2cc(c3O[C@@H]2O[C@H](CO)[C@@H](O)[C@H](O)[C@H]2O[C@H]2C[C@](C)(N)[C@H](O)[C@H](C)O2)Oc2ccc(cc2Cl)[C@H]1O
[1]
  Z-AUC: -0.534 (inactive)
[1]; [17]
  Z-AUC: -0.325
[1]; measured here: PEO4 Z-AUC
  Z-AUC: -1.21

## COc1cc(CNC(=O)CCCC/C=C/C(C)C)ccc1O
[1]
  Z-AUC: 1.64 (inactive)
[1]; [17]
  Z-AUC: 1.45
[1]; measured here: PEO4 Z-AUC
  Z-AUC: 1.46
[2]; parasite line A
  activity, negative = inhibition: -2.8% (inactive)
[2]; parasite line B
  activity, negative = inhibition: 8.8% (inactive)
[3]
  Potency: inactive
[4]
  Potency: inactive
[5]
  Potency: inactive
[6]
  Potency: inactive
[7]
  Potency: inactive
[8]
  Potency: inactive
[9]
  Potency: inactive
[10]
  Potency: inactive
[11]
  Potency: inactive
[12]
  Potency: inactive
[13]
  Potency: inactive
[14]
  Potency: inactive
[15]
  Potency: inactive
[16]
  Potency: inactive

## O=C1NC(=O)/C(=C/c2ccc3nccnc3c2)S1
[1]
  Z-AUC: 1.93 (inactive)
[1]; [17]
  Z-AUC: 0.559
[1]; measured here: PEO4 Z-AUC
  Z-AUC: 0.611

## N#C/C(=C\c1ccc(O)c(O)c1)C(=O)NCc1ccccc1
[1]
  Z-AUC: 1.6 (inactive)
[1]; [17]
  Z-AUC: 1.01
[1]; measured here: PEO4 Z-AUC
  Z-AUC: 0.772

## Oc1cc(O)cc(/C=C/c2ccc(O)c(O)c2)c1
[1]
  Z-AUC: 1.52 (inactive)
[1]; [17]
  Z-AUC: 0.906
[1]; measured here: PEO4 Z-AUC
  Z-AUC: 0.317

## N.N.O=C(O)C1(C(=O)O)CCC1.[Pt]
[1]
  Z-AUC: 1.36 (inactive)
[1]; [17]
  Z-AUC: 0.632
[1]; measured here: PEO4 Z-AUC
  Z-AUC: 0.869
